# Test results: PubChem BioAssay AID686979 (National Center for Advancing Translational Sciences (NCATS), 2013)
# About 50,000 (12%) of roughly 420,000 compounds were called active. Roughly 26% stayed inconclusive and do not appear here. The sample holds actives, similar compounds and a random draw of the others, so the mix is not that of the screen. A number with no mark means an inactive call. The call rests on the fitted dose curve; in most records, active means well fitted inhibition curve with a large enough effect; inconclusive means small, poorly fitted or top-dose-only effect; inactive means flat fitted curve, though single readings scatter.
# Experiment: qHTS for Inhibitors of human tyrosyl-DNA phosphodiesterase 1 (TDP1): qHTS in cells in presence of CPT; further: nearly all actives have a fitted effect of over 55% in size
# Details: chicken DT40 Tdp1-/-;hTDP1 cells + 20 nM CPT, ATP luminescence, 48 h; series mostly up to 46.2 µM; activity change, negative = growth inhibition: at the top concentration
# Outline: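 Chicken DT40 Tdp1-/- cells stably complemented with human TDP1 were seeded at 400 cells/well in medium containing 20 nM camptothecin, exposed to pin-transferred compounds, and grown at 37 °C for at least 48 hr. Viability was read as ATP luminescence.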
# On the % scale 0 is the no-effect control and ±100 the full control effect; potency means the concentration at half of the fitted maximal effect.
Structure (SMILES),"activity change, negative = growth inhibition",Potency
Cc1cc(C(=O)NC2CCCc3c2cnn3-c2cccc(C)c2C)c(C)o1 (centres undefined),–,13 µM (active)
NS(=O)(=O)c1ccc(NC(=O)COC(=O)c2ccc(Cl)nc2)cc1,-8.23%,–
COc1ccc(NC(=O)CCS(=O)(=O)c2cc3c(cc2Cl)NC(=O)CO3)cc1OC,-12.9%,–
C=CCOc1c(Br)cc(/C=N\n2nnnc2N)cc1OC,-8.22%,–
Cc1ccc(C(=O)OCC(=O)Nc2ccc(Cl)cn2)cc1S(=O)(=O)N1CCOCC1,-6.23%,–
Cc1cc(/C=C2\SC(=O)N(C)C2=O)c(C)n1-c1cccc(C(=O)O)c1,-27.4%,–
CC(O)c1nc2ccccc2n1Cc1ccc([N+](=O)[O-])cc1 (centres undefined),–,inactive
COc1ccccc1OCC(=O)OCc1cc(-c2ccco2)on1,-10.3%,–
O=C(Nc1ccc2c(c1)OCO2)C1CC(c2c(F)cccc2Cl)=NO1 (centres undefined),-29.9%,–
COc1cccc(OC)c1CN(C)C(=O)c1cnccc1C(F)(F)F,6.45%,–
COc1ccc(C(=O)NC2CCCc3c2cnn3-c2cccc(C)c2C)c(OC)n1 (centres undefined),–,10.3 µM (active)
O=C(COC(=O)C12CC3CC(CC(O)(C3)C1)C2)NC12CC3CC(CC(C3)C1)C2,-0.57%,–
O=C(O)c1ccc2c(=O)n3c(nc2c1)/C(=C/c1ccc(Cl)c([N+](=O)[O-])c1)CC3,8.58%,–
Cc1ccc(C(=O)NC2CCN(C(=O)Nc3ccccc3Cl)CC2)cc1,-7.58%,–
CCOc1ccc(NC(=O)Cn2c(=O)n(CCCC(=O)NCc3ccc4c(c3)OCO4)c(=O)c3ccccc32)cc1,-2.1%,–
CCCCNC1(C#N)CCN(Cc2ccccc2)CC1,-6.58%,–
Cc1ccc2nc(COc3cccc(NC(=O)c4ccccc4Cl)c3)cc(=O)n2c1,-18.6%,–
CCCCSc1nc2ccccc2[nH]1,-15.7%,–
O=C(COc1cccc2c1CCNC2=O)NC1CCCCC1,-29.5%,–
Cc1cccc(N2CCN(C(=O)c3cccc(S(=O)(=O)N4CCc5ccccc5C4)c3)CC2C)c1 (centres undefined),–,9.2 µM (active)
Cc1cccc(N2CCN(C(=O)c3ccccc3NC(=O)C3CCCCC3C(=O)O)CC2)c1 (centres undefined),-21.7%,–
COc1ccc(N2CCN(C(=O)c3c(C)oc4nc(C)nc(N5CCCC5)c34)CC2)cc1,-8.38%,–
COC1=CCC2([N+](=O)[O-])CN(CC(=O)O)CC1([N+](=O)[O-])C2 (centres undefined),-15.2%,–
FC(F)(F)Oc1ccccc1C(c1nnnn1C1CCCCC1)N1CCN(C/C=C/c2ccccc2)CC1 (centres undefined),–,18.4 µM (active)
